A short description of assay [1]: BSK_3C_TissueFactor: BioMAP Diversity Plus: 3C Assay for Tissue Factor Biomarker Activity (AID 2282997). Particulars: BioMAP 3C HUVEC, tissue factor biomarker readout; actives raise or lower the signal. The gist of the method:
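In this endothelial system, HUVEC are treated for 24 h and Tissue Factor is assessed by ELISA, normalised to DMSO.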

Assay [2] is described as follows: BSK_3C_uPAR: BioMAP Diversity Plus: 3C Assay for Urokinase-type plasminogen activator receptor (uPAR) Biomarker Activity (AID 2282998). Particulars: BioMAP 3C HUVEC, uPAR biomarker ELISA; actives raise or lower the signal. The gist of the method:
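Cell-surface uPAR on HUVEC (3C system) read by ELISA at 24 h post-treatment, with DMSO as baseline and fitting in both directions. Parallel cultures stained with SRB to flag overt cytotoxicity.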

The nature of assay [3]: BSK_3C_VCAM1: BioMAP Diversity Plus: 3C Assay for Vascular cell adhesion molecule 1 (VCAM1) Biomarker Activity (AID 2282999). Particulars: BioMAP 3C HUVEC, VCAM1 ELISA, cytokine-stimulated; actives raise or lower the signal. The gist of the method:
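Activity fitted in both directions relative to DMSO, with ELISA measurement of the surface marker on primary HUVEC (3C) at 24 h post-treatment; parallel SRB staining (0.1% SRB, TCA-fixed, 560 nm) flagged overt cytotoxicity.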

Assay [4] is described as follows: BSK_4H_Eotaxin3: BioMAP Diversity Plus: 4H Assay for Eotaxin 3 Biomarker Activity (AID 2283000).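 For outcome: CCL26 protein level quantified by ELISA in parallel with SRB cytotoxicity check.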 The following applies: primary human endothelial cells (HUVEC); actives raise or lower the signal. The gist of the method: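 ELISA quantitation of CCL26 (Eotaxin-3) protein from chemically dosed human vascular endothelial cells at 24 h; increases and decreases both scored relative to DMSO-treated baseline.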

Read-out in assay [5]: Intercellular Adhesion Molecule 1 (ICAM1), ICAM1 (gene 3383)
Kind of assay: BSK_3C_ICAM1: BioMAP Diversity Plus: 3C Assay for Intercellular Adhesion Molecule 1 (ICAM1) Biomarker Activity (AID 2283003). The following applies: primary human endothelial cells (HUVEC); actives raise or lower the signal. In outline:
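ELISA readout of ICAM1 in human umbilical vein endothelial cells in the 3C system, taken 24 h post-dose. Gain or loss of signal versus DMSO was fitted in both directions, with SRB total-protein staining run in parallel.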

A short description of assay [6]: BSK_3C_Proliferation: Cell Proliferation Assessment in the BioMAP Diversity Plus: 3C Assay (AID 2283006).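 For AC50: potency may reflect either rise or fall in cell number versus DMSO.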 The following applies: primary human endothelial cells (HUVEC). The gist of the method:
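Proliferation as total protein: sulforhodamine B (0.1%) stain of TCA-fixed subconfluent human umbilical vein endothelial cells, absorbance 560 nm, 48 h after dosing. Activity fitted in both directions against DMSO baseline.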

Read-out in assay [7]: E-selectin (Homo sapiens) (UniProt P16581)
Kind of assay: BSK_3C_Eselectin: BioMAP Diversity Plus: 3C Assay for Eselectin Biomarker Activity (AID 2283015).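 For outcome: cell surface E-selectin protein quantified by ELISA 24 h after dosing.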 Particulars: primary human endothelial cells (HUVEC); actives raise or lower the signal. In outline: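 Endpoint derived by bidirectional fitting against DMSO vehicle; signal is ELISA-detected E-selectin from primary HUVEC at 24 h post-dosing, with parallel SRB staining (0.1% SRB, 560 nm) flagging cytotoxicity.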

Read-out in assay [8]: Interleukin-1 alpha (IL1a), IL1A (gene 3552)
Kind of assay: BSK_BE3C_IL1a: BioMAP Diversity Plus: BE3C Assay for Interleukin-1 alpha (IL1a) Biomarker Activity (AID 2283016). Particulars: primary human bronchial epithelial cells; actives raise or lower the signal. In outline:
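IL-1a measured by ELISA after 24 h treatment of human primary bronchial epithelial cells, with gain or loss of signal fitted versus DMSO. Parallel cultures stained with SRB gauge overt cytotoxicity.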

Read-out in assay [9]: Monocyte Chemoattractant Protein-1 (MCP1), CCL2 (gene 6347)
Kind of assay: BSK_3C_MCP1: BioMAP Diversity Plus: 3C Assay for Monocyte Chemoattractant Protein-1 (MCP1) Biomarker Activity (AID 2283017). The following applies: primary human endothelial cells (HUVEC); actives raise or lower the signal. In outline:
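Using human vascular primary endothelium, researchers measured MCP-1 by ELISA 24 h after treatment, with DMSO serving as negative control for bidirectional fitting.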

Read-out in assay [10]: Monocyte Chemoattractant Protein-1 (MCP1), CCL2 (gene 6347)
Kind of assay: BSK_4H_MCP1: BioMAP Diversity Plus: 4H Assay for Monocyte Chemoattractant Protein-1 (MCP1) Biomarker Activity (AID 2283018). The following applies: primary human endothelial cells (HUVEC); actives raise or lower the signal. The gist of the method:
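ELISA of MCP-1 (CCL2) 24 h after chemical dosing of HUVEC in the BioMAP 4H system. Gain or loss versus DMSO fitted; parallel SRB staining (560 nm) tracked overt cytotoxicity.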

Read-out in assay [11]: Interleukin-8 (IL8), CXCL8 (gene 3576)
Kind of assay: BSK_3C_IL8: BioMAP Diversity Plus: 3C Assay for Interleukin-8 (IL8) Biomarker Activity (AID 2283020). Particulars: primary human endothelial cells (HUVEC); actives raise or lower the signal. The gist of the method: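 IL-8 was measured by ELISA in HUVEC cultures 24 h after chemical dosing, with gain or loss of signal fitted relative to DMSO. Parallel SRB total-protein staining tracked overt cytotoxicity.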

Read-out in assay [12]: Monokine induced gamma interferon (MIG), CXCL9 (gene 4283)
Kind of assay: BSK_3C_MIG: BioMAP Diversity Plus: 3C Assay for Monokine induced gamma interferon (MIG) Biomarker Activity (AID 2283021). Particulars: primary human endothelial cells (HUVEC); actives raise or lower the signal. In outline:
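ELISA measurement of MIG in human umbilical vein endothelial cells 24 h after treatment. Cytotoxicity tracked by SRB staining in parallel cultures; gain or loss of signal fitted relative to DMSO.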

Assay [13] in a line: BSK_3C_SRB: Viability Assessment in the BioMAP Diversity Plus: 3C Assay (AID 2283023).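 Note: cells read 24 h after compound dosing; fitted both ways against DMSO so a hit may be signal rise or drop.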 Particulars: primary human endothelial cells (HUVEC). In outline:
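Overt cytotoxicity is gauged in parallel confluent HUVEC cultures by SRB total-protein staining at the time of biomarker measurement, 24 h after dosing. Gain or loss of signal is fitted versus DMSO.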

Read-out in assay [14]: Matrix Metallopeptidase 1 (MMP1), MMP1 (gene 4312)
Kind of assay: BSK_hDFCGF_MMP1: BioMAP Diversity Plus: hDFCGF Assay for Matrix Metallopeptidase 1 (MMP1) Biomarker Activity (AID 2283064). Particulars: primary human foreskin fibroblasts; actives raise or lower the signal. In outline: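 MMP1 levels quantified by ELISA 24 h after dosing human dermal fibroblast cultures, with parallel SRB total-protein staining for overt cytotoxicity. Data fitted in both directions against DMSO baseline.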

Read-out in assay [15]: E-selectin (Homo sapiens) (UniProt P16581)
Kind of assay: BSK_SAg_Eselectin: BioMAP Diversity Plus: SAg Assay for Eselectin Biomarker Activity (AID 2283091). The following applies: primary human HUVEC with PBMC; actives raise or lower the signal. The gist of the method: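 Endpoint values derive from bidirectional fitting relative to DMSO, using ELISA-measured E-selectin in a human vascular co-culture (umbilical vein endothelium plus PBMC) sampled 24 h after dosing.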

A short description of assay [16]: BSK_SAg_PBMCCytotoxicity: PBMC Cytotoxicity Assessment in the BioMAP Diversity Plus: SAg Assay (AID 2283093).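 For AC50: PBMC superantigen activated with SEB plus TSST-1 one hour after compound addition.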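 Note: PBMC viability measured as Alamar Blue reduction fluorescence at 546/580 nm; fitted both ways against DMSO so a hit may be loss or gain of signal.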 Particulars: primary human HUVEC with PBMC. In outline: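 Alamar Blue reduction (6 h, ex/em 546/580 nm) read after 90 h culture of PBMC pre-dosed 1 h then stimulated with SEB plus TSST-1, 20 ng/mL each. Gain or loss of signal fitted relative to DMSO.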

Read-out in assay [17]: Interleukin-8 (IL8), CXCL8 (gene 3576)
Kind of assay: BSK_SAg_IL8: BioMAP Diversity Plus: SAg Assay for Interleukin-8 (IL8) Biomarker Activity (AID 2283094). The following applies: primary human HUVEC with PBMC; actives raise or lower the signal. In outline:
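ELISA readout of IL-8 from a superantigen-activated endothelial/PBMC primary human co-culture, taken 24 h post-dosing and fitted in both directions against DMSO; parallel SRB total-protein staining flags overt cytotoxicity.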

Assay [18] concerns the target Peroxisome proliferator-activated receptor gamma (Homo sapiens) (UniProt P37231). Kind of assay: OT_PPARg_PPARgSRC1_0480: Odyssey Thera (OT) 8-hour Protein-Complementation Assay for Peroxisome Proliferator-activated Receptor Gamma / SRC-1 Co-activator (AID 2283387; active = hit-call score of the fitted dose curve at least 0.9, where 1 is the maximum;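 note: nuclear to cytoplasmic split Venus YFP fluorescence ratio reporting PPARg SRC-1 interaction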). In outline: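 Read-out: 488 nm N/C fluorescence ratio from complemented Venus YFP fragments, ≥350 cells per image, gain-of-signal fitted against DMSO baseline. Fusions of PPARg/SRC-1 with IFP1/IFP2 expressed transiently in HEK293T; compounds applied 8 h.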

The target is the same in assay [19]. Kind of assay: OT_PPARg_PPARgSRC1_1440: Odyssey Thera (OT) 24-hour Protein-Complementation Assay for Peroxisome Proliferator-activated Receptor Gamma/ SRC-1 Co-activator (AID 2283388; active = hit-call score of the fitted dose curve at least 0.9, where 1 is the maximum;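 note: nuclear to cytoplasmic ratio of reconstituted Venus YFP fluorescence in fixed imaged cells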). The gist of the method: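 Cells carrying the PPARg/SRC-1 fragment-complementation reporter receive compound for 24 hours, are fixed and counterstained with Draq5, then imaged. Increased nuclear relative to cytoplasmic YFP fluorescence above DMSO baseline indicates binding activity.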

Molecules are shown by their SMILES. Results filed as inconclusive are left out. Activity calls are given as the source filed them. Rule for the calls, unless noted: active = hit-call score of the fitted dose curve at least 0.9, where 1 is the maximum; inactive = score below 0.9.

Chain of E-selectin (Homo sapiens) (P16581 whole entry, looked up): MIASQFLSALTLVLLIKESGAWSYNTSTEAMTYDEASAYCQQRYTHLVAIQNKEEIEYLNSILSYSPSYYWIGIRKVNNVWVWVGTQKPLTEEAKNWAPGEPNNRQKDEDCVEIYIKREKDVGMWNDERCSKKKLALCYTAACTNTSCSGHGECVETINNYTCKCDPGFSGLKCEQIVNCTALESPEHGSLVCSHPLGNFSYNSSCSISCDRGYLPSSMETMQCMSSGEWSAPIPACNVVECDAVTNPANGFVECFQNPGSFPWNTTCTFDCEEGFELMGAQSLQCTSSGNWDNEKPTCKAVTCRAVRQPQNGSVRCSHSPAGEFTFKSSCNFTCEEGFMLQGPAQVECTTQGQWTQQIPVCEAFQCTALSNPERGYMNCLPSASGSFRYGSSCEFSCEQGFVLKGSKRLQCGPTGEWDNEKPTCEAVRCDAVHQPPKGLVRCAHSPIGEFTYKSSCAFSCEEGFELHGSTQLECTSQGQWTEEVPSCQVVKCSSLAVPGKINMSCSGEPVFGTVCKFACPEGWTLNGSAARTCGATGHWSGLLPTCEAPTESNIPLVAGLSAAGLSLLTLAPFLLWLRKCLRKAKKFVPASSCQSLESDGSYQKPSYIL
Chain of Peroxisome proliferator-activated receptor gamma (Homo sapiens) (P37231 whole entry, looked up, the tested form may be a part): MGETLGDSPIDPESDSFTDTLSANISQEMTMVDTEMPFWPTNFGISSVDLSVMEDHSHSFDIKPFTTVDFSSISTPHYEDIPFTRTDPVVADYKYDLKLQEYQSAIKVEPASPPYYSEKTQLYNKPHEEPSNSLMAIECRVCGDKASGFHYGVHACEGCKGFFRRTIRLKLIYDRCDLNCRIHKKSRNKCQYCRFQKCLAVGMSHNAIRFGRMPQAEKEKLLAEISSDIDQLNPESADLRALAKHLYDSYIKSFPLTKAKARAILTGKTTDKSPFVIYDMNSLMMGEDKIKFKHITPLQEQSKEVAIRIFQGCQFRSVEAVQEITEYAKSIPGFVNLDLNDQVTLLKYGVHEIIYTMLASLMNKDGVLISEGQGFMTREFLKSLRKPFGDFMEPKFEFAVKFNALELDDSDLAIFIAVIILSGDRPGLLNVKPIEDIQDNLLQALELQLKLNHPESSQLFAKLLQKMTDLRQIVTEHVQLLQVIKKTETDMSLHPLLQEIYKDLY

Take `Oc1cccc2ccccc12`: the concentration at half-maximal activity (AC50) in [1] was 12.1 µM (active); in assay [4] it was 13.7 µM (active); in assay [13], 8.23 µM (active). The outcome in assay [2], in assay [3], in assay [5], in [6], in assay [7] and in assay [8] was inactive. The outcome in assay [9], in assay [10], in assay [11], in [12], in assay [14] and in assay [15] was inactive. Further, the result in assay [16] and in assay [17] was inactive.
As for `CC[N+](CC)(CC(=O)Nc1c(C)cccc1C)Cc1ccccc1` (tested in a mixture with another compound), the result in assay [1], in [2], in assay [3], in assay [4], in [5] and in assay [6] was inactive. Besides, the result in assay [7], in assay [8], in assay [9], in assay [10], in assay [11] and in assay [12] was inactive. Moreover, the outcome in [13], in assay [14], in assay [15], in assay [16], in [17] and in assay [18] was inactive. Besides, in assay [19], the compound was classed as inactive.
With `CC1=NN(c2cc(Cl)c(S(=O)(=O)O)cc2Cl)C(=O)C1N=Nc1ccc(S(=O)(=O)O)cc1` (centres undefined), the outcome in [18] and in [19] was inactive.
As to `Sc1nc2ccccc2s1`, the AC50 was 1.09 µM (active) in assay [1], 3.97 µM (active) in assay [4] and 0.0847 µM (active) in [8]. Moreover, the result in assay [2], in assay [3], in assay [5], in [6], in assay [7] and in [9] was inactive. Besides, the result in [10], in assay [11], in assay [12], in assay [13], in assay [14] and in assay [15] was inactive. The outcome in assay [16], in assay [17], in assay [18] and in assay [19] was inactive.
On to `CC(C)CC(=O)CC(C)CC(C)C` (centres undefined), for which the AC50 was 36 µM (active) in assay [1]; 30.9 µM (active) in [2]; 35.1 µM (active) in [3]; 33.8 µM (active) in [4]; 35.2 µM (active) in [5]; 36.6 µM (active) in assay [6]. Also, the concentration at half-maximal activity (AC50) in assay [7] was 34.6 µM (active); in assay [8], 31.5 µM (active); in [9], 31.2 µM (active); in assay [10], 31.1 µM (active); in [13] it was 35.2 µM (active); in [16], 33.3 µM (active). Besides, the result in assay [11], in [12], in assay [14], in assay [15] and in [17] was inactive.

Source of the values: PubChem BioAssay (EPA / NIEHS).
